SARS PLpro yeast = qHTS of Yeast-based Assay for SARS-CoV PLP. S. cerevisiae expressing SARS-CoV PLpro, growth rescue. Potency, µM (series often up to 32.9 µM), inactives show top-dose activity, positive = growth rescue, hits mostly activators. actives 0.19% (n = 330,000); calls by dose curve; note: potency is the fitted concentration of half-maximal effect; 0% is about no effect; nearly all actives have a fitted effect of over 55% in size
Pf growth 48h = Primary qHTS for delayed death inhibitors of the malarial parasite plastid, 48 hour incubation; Potency, µM (top dose mostly 28.7 µM), for inactives: at the top dose activity change, negative = inhibition, actives largely listed as inhibitors; AID 504832, 2011; actives 5.9% (n = 310,000); P. falciparum luciferase growth in erythrocytes, 48 h; note: potency is the fitted concentration of half-maximal effect; % is set by controls: 0 for no effect and ±100 for the full control effect
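A one-generation exposure of luciferase-tagged malaria parasites in RPMI 1640/Albumax erythrocyte culture, 37 C and 5% CO2. Inhibition is inferred from decreased luminescence after adding detection reagent.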
Shiga inhibitor = A qHTS for Small Molecule Inhibitors of Shiga Toxin | Vero cells, Shiga toxin protein synthesis inhibition reporter | inhibition, % at 38.7 µM | actives 9.2% (n = 290,000); in the data active = inhibition mostly above about 28%, no sharp cut-off; inactive = mostly below about 43%; note: 0% is about no effect
Pf growth 96h = Primary qHTS for delayed death inhibitors of the malarial parasite plastid, 96 hour incubation. actives 6.9% (n = 320,000). P. falciparum luciferase reporter growth, 96 h. Potency, µM (highest dose often 28.7 µM), without a hit: at the top dose activity change, negative = inhibition, usual class: inhibitors. AID 504834, 2011; note: potency is the fitted concentration of half-maximal effect; % is set by controls: 0 for no effect and ±100 for the full control effect
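96 h incubation, 37 C, 5% CO2, of luciferase-reporter P. falciparum-infected RBCs (2% hematocrit, 0.05% parasitemia final) with test compounds; endpoint luminescence.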
CHX counter = Cycloheximide Counterscreen for Small Molecule Inhibitors of Shiga Toxin. cell reporter, cycloheximide protein synthesis inhibition counterscreen. max response, %. actives 12% (n = 300,000); in the data active = max response mostly above about 13%, no sharp cut-off; inactive = mostly below about 14%; note: read at 38.3 µM for the half of the compounds with a filed dose; 0% is about no effect
AMA1-RON2 inh = qHTS for Inhibitors of AMA1-RON; Towards Development of Antimalarial Drug Lead: Primary Screen; AID 720542, 2013; AlphaScreen AMA1-biotinylated RON2 peptide binding; Plasmodium falciparum AMA1 (3D7) - RON2 peptide interaction; actives 0.2% (n = 360,000); Potency, µM (series often up to 58.2 µM), for inactives: at the highest dose activity change, negative = inhibition, usual class: inhibitors;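 note: potency is the fitted concentration of half-maximal effect; 0% = vehicle wells and -100% = peptide control; nearly all actives have a fitted effect of over 45% in size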
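AMA1 (3D7) with his tag at 25 nM final met compounds first, then biotinylated RON2 peptide at 25 nM; detection used donor plus acceptor beads, 10 µg/mL apiece, read by AlphaScreen after 30 min at room temperature.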
An asterisk follows results filed as active; i = inactive; ? = inconclusive; · = no result shown; + = active, no number; [ ] = remark or other dose. The list is not random: actives were taken first. Their share in the collection is about 19%. Unless noted, calls come from the whole dose curve; as a rule, active = well fitted curve in the direction sought with a large enough effect; inconclusive = small, poorly fitted or top-dose-only effect, or another doubt; inactive = no such curve, though single readings can be large; an effect the other way counts as inactive or inconclusive.

SMILES	SARS PLpro yeast	Pf growth 48h	Shiga inhibitor	Pf growth 96h	CHX counter	AMA1-RON2 inh
Cc1ccc2nc3cc([N+](=O)[O-])cc([N+](=O)[O-])c3cc2c1	-23%	?	134*	?	68*	-22%
CCOC(=O)N1CCN(C(=O)CSc2nnc(CNC(=O)c3c(F)cccc3Cl)o2)CC1	-5%	14%	-16	12µM*	-5	0%
O=C(NC(=S)Nc1ccc(S(=O)(=O)Nc2ncccn2)cc1)c1ccc(Br)cc1	1%	9%	25	52%	-3	5%
CC(C)C(=O)NC(=S)Nc1ccccc1N1CCN(C(=O)c2ccc(Cl)cc2)CC1	0%	1.5µM*	-19	-28%	32*	0%
COc1ccc([C@@H]2CC=C(C(=O)O)[C@H](c3ccc(C)cc3)N2S(=O)(=O)c2ccccc2C)cc1	3%	·	·	·	·	-1%
COC(=O)c1ccc(OCC(=O)c2ccc(O)cc2O)cc1	4%	221%	54	-25%	11	22%
COCC(=O)N1CCCC(N(C)CCc2ccc(OC)c(OC)c2)C1 (stereo unspecified)	12%	3%	·	138%	18*	-1%
CN(C)CCCNC(=O)c1ccc(/C=N/O)nc1	-1%	-24%	71	i	36*	34%
O=C(Nc1ccc2c(c1)OCO2)C1CC(c2ccccc2O)=NO1 (stereo unspecified)	20%	73%	103	?	+	85%
CCOc1cc([N+](=O)[O-])cc(/C=N/NC(=O)c2c(-c3ccccc3)noc2C)c1O	?	18%	-7	13µM*	12	-36%
CCCCSc1nnc([C@@H](NC(=O)OC(C)(C)C)C(C)C)o1	6%	-31%	-10	?	-2	3%
C=CCNC(=O)c1ccc(S(=O)(=O)CC)c(Cl)c1Cl	3%	16%	-2	-11%[5.75 µM]	1	1%
CSc1nnnn1-c1ccc(C)c(Cl)c1	24%	11%	18	25%	-3	20%
COc1ccc(C=NNc2ccc([N+](=O)[O-])cn2)cc1	·	·	·	·	·	10%
COc1cccc(NC(=O)CN(C)C(=O)c2oc3c(ccc4ccccc43)c2C)c1	-4%	0.26µM*	·	0.23µM*	·	-13%
C#CCOCCOCCOCCNc1nc(N2CCN(C(=O)Cn3cc(CCO)nn3)CC2)nc(N2CCN(C(=O)[C@H]([C@@H](C)O)n3cc(CCCCN)nn3)CC2)n1	12%	17%	-17	-7%	-4	-2%
O=C(CSc1ccc(-c2ccccn2)nn1)NCc1ccc(Cl)cc1	22%	?	27	-28%	-5	14µM*
CNCC[C@H](Oc1cccc2ccccc12)c1cccs1	-1%	13µM*	-7	6.7µM*	-2	-17%
COc1cccc(-n2sc3c(c2=S)-c2cc(OC)ccc2NC3(C)C)c1	3%	?	-21	?	-2	22µM*
CCCCCC1CCC(C(=O)NCCN2CCOCC2)CC1 (stereo unspecified)	-1%	-10%	-16	?	-2	7%
Cc1ccc(N(C(=O)c2snc(C(N)=O)c2N)C(C(=O)NCCC(C)C)c2ccco2)cc1 (stereo unspecified)	0%	-25%	-14	?	-1	-7%
c1ccc(C(Cc2nc(-c3ccncc3)no2)c2ccccc2)cc1	-6%	7.4µM*	-5	-1%	-2	1%
O=S(=O)(c1ccc(Cl)cc1)N1CCN(C(=S)Nc2ccccc2F)CC1	0%	0.93µM*	-4	?	-3	3%
CC(C)(C)NC(=O)NC(=O)COC(=O)c1cccc(S(=O)(=O)N2CCCCC2)c1	-25%	4%	13	7%	-5	-1%
Cc1ccc(OCC(=O)Nc2ccc([N+](=O)[O-])cc2)cc1	4%	6%	-8	243%	0	10%
SMILES	SARS PLpro yeast	Pf growth 48h	Shiga inhibitor	Pf growth 96h	CHX counter	AMA1-RON2 inh
CCOC(=O)C(/C(N)=N/C(=O)Nc1ccccc1)=C(\C)O	-3%	-5%	-10	9.3µM*	1	2%
O=C1CC(N2CCN(Cc3ccccc3)CC2)C(=O)N1c1ccccc1 (stereo unspecified)	-5%	10%	-7	324%	-2	-1%
COc1ccccc1-c1csc(C(O)c2ccccc2)n1 (stereo unspecified)	·	·	·	·	·	1%
CC(=O)OC1CC2CCC1(C)C2(C)C (stereo unspecified)	·	-7%	-4	12%	-3	·
Cc1ccc2nc(NC(=O)COC(=O)c3ccco3)sc2c1	·	43%	86*	2%	34*	14%
CCOC(=O)c1sc(NC(=S)NC(=O)C2CCCC2)cc1C	-25%	?	10*	9.3µM*	11	-5%
Cc1nn(C)c(C)c1N=Cc1c(O)ccc2ccccc12	-4%	·	-16	8.3µM*	1	38%
CCOC(=O)c1ccc([N+](=O)[O-])c(CS(=O)(=O)c2ccc(Cl)cc2)c1	-3%	4%	-9	10%	-4	-27%
CCOC(=O)CC[C@H](NC(=O)Cn1cnc(C(=O)Nc2ccc(C)c(C)c2)n1)C(=O)OCC	4%	·	·	·	·	0%
CCc1ccc2nc(N(CCN(C)C)C(=O)c3ccc4ncsc4c3)sc2c1	-11%	-20%	117*	218%	68*	?
CCC1(c2ccc(OC)cc2)NC(=O)N(CC(=O)c2ccc3c(c2)OCCO3)C1=O (stereo unspecified)	1%	?	·	?	·	2%
COc1ccc(CCNc2ncnc3c2nnn3Cc2ccccc2)cc1OC	-1%	?	-13	?	-2	-1%
Cc1cc(OCC(=O)O/N=C(\N)c2ccccc2)ccc1Br	1%	22%	+	-23%	33*	28%
O=C1c2ccccc2C(Nc2ccc(S(=O)(=O)N3CCOCC3)cc2)N1Cc1ccco1 (stereo unspecified)	-5%	·	-19	8.3µM*	-6	-12%
COc1ccc(-n2nc(C(=O)NCc3ccco3)c3ccccc3c2=O)cc1	-7%	·	2	3.3µM*	-1	2%
COc1ccc(-c2nnc(SCC(=O)Nc3ncc(C)s3)n2-c2ccccc2)cc1OC	-10%	·	-11	·	-4	11%
CC(C)N1CC(COc2ccc(Br)cc2)OC1=O (stereo unspecified)	-2%	30%	3	-15%	11	2%
CC1(C)CC(=O)C(C=Nc2ccccc2C(=O)O)=C(O)C1	-4%	2%	12	55%	11	18%
COc1cc(OC)cc(C(=O)O/N=C(\N)c2ccncc2)c1	-77%	?	26	?	5	-20%

Screening data from PubChem.
